ELG1 genotoxic: qHTS screen for small molecules that induce genotoxicity in human embryonic kidney (HEK293T) cells expressing luciferase-tagged ELG1; HEK293T ELG1-luciferase reporter, luminescence, 16 h; Potency, µM (top dose mostly 46 µM), for inactives: at the highest dose activity change, positive = activation, actives largely listed as activators; 330,000 tested, 1.3% active; AID 504466, 2011; note: % of control where 0% means no effect; nearly all actives have a fitted effect of over 60% in size
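16 hr compound incubation (37 °C, 5% CO2) of HEK293T cells carrying luciferase-tagged ELG1; luciferase then measured by ONE-Glo luminescence after 30 min at RT.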
SMN2 splice enh: qHTS Assay for Enhancers of SMN2 Splice Variant Expression | HEK293 SMN2-luciferase splicing reporter, luminescence, 30-36 h | Potency, µM (series often up to 46.1 µM), for the others: top-dose activity change, positive = activation, usual class: activators | 210,000 tested, 2.8% active | AID 1458, 2008; note: % of control where 0% means no effect; nearly all actives have a fitted effect of over 55% in size
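qHTS luciferase splicing reporter: luminescence rises when SMN2 exon 7 is included in transfected HEK293 cells. Compound exposure lasted 30-36 h at 37C, with 4.5 mM final sodium butyrate as control, followed by a ONE-Glo read.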
NPC1 prom act: qHTS Assay for NPC1 Promoter Activators | Potency, µM (highest dose often 9.22 µM), inactives show top-dose activation, usual class: activators | 320,000 tested, 2.4% active | AID 485313, 2010 | Huh7 NPC1 promoter luciferase reporter, 24 h; note: % of control where 0% means no effect; nearly all actives have a fitted effect of over 60% in size
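Quantitative HTS used a cell-based reporter: Huh7 cells stably bearing the NPC1 promoter upstream of luciferase were treated with compounds for 24 h, and promoter activation was read as luminescence.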
p53 reactivation: qHTS assay for re-activators of p53 using a Luc reporter | H1299 p53-A138V BP100-luciferase reporter, luminescence, 24 h | Potency, µM (doses to about 92.2 µM), inactives show top-dose activity change, positive = activation, most hits filed as activators | 320,000 tested, 0.063% active; note: % of control where 0% means no effect; nearly all actives have a fitted effect of over 45% in size
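H1299 (p53-null), stable ts p53-A138V + BP100-Luc; 1000 cells/well, Opti-MEM/10% FBS; cpd 4 pt, 1:5; 24 h, 37 deg C, 5% CO2; detection reagent 10 min RT; luminescence.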
FLuc counter: qHTS profiling assay for firefly luciferase inhibitor/activator using purifed enzyme and Km concentrations of substrates (counterscreen for miR-21 project) | Luciferin 4-monooxygenase (Photinus pyralis), P08659 | purified FLuc, Km substrates, luminescence inhibition | Potency, µM (series often up to 57.5 µM), without a hit: at the top dose activity change, negative = inhibition, hits mostly inhibitors | 360,000 tested, 6.9% active;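 note: plate controls were vehicle for no effect and reference inhibitor for full effect; nearly all actives have a fitted effect of over 55% in size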
Target sequence (P08659 whole entry, looked up): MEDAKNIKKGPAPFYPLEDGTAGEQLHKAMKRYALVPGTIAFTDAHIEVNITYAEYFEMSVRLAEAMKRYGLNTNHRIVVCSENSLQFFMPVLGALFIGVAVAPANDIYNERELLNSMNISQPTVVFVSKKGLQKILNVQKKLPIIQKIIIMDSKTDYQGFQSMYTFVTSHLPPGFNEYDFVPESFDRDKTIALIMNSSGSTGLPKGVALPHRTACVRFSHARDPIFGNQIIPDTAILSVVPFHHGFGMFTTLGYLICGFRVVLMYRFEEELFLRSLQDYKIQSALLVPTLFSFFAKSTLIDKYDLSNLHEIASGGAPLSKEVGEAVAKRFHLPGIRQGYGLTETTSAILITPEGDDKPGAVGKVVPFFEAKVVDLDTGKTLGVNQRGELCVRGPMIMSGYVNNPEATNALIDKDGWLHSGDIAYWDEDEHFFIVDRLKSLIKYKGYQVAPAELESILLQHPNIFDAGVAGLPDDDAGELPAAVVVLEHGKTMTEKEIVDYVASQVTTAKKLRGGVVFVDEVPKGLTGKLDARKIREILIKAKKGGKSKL
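Biochemical qHTS of compounds, final roughly 60 µM downward over six points, against 10 nM purified firefly luciferase using Km concentrations of substrates (10 uM D-luciferin, 10 uM ATP) in Tris acetate pH 7.5 buffer; luminescence output.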
Rab9 prom act: qHTS Assay for Rab9 Promoter Activators. AID 485297, 2010. Potency, µM (series often up to 9.22 µM), for the others: top-dose activation, negative = inhibition, actives largely listed as activators. 320,000 tested, 2.8% active. Huh7 Rab9 promoter-luciferase reporter, luminescence, 24 h; note: % of control where 0% means no effect; nearly all actives have a fitted effect of over 60% in size
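Stable Rab9-luc Huh7, 1500 cells/well, 2 h settle; cmpd in DMSO, 24 h, 37 °C/5% CO2; luciferase reagent 10 min RT; luminescence.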
* hit, by the source's call; ? = inconclusive; . = no result shown; [ ] = dose if it differs, or a comment. This is a sample that favours compounds with a hit; in the whole collection about 7.4% have one here. Calls come from the whole dose curve; as a rule, active = well fitted curve in the direction sought with a large enough effect; inconclusive = small, poorly fitted or top-dose-only effect, or another doubt; inactive = no such curve, though single readings can be large; an effect the other way counts as inactive or inconclusive. Potency is the fitted concentration of half-maximal effect.

SMILES | ELG1 genotoxic | SMN2 splice enh | NPC1 prom act | p53 reactivation | FLuc counter | Rab9 prom act
CC(C)n1cc(/C=N/Nc2ccc(Cl)c(C(=O)O)c2)c2ccccc21 | 8.2µM* | . | 1.8µM* | 24% | 13µM* | 1.6µM*
O=C(CSc1ncnc2ccccc12)NCc1ccco1 | -1% | -4% | -5% | 8% | -2% | -5%
Cc1ccc2nc(-c3cccc(S(=O)(=O)N4CC(C)OC(C)C4)c3)cn2c1 (centres undefined) | ? | . | 1% | ? | 13µM* | -2%
c1ccc(-c2noc(-c3cccc4ccccc34)n2)nc1 | ? | 16µM* | ? | . | 0.76µM* | 28%
O=C(N/N=C(\c1ccccc1)c1cccnc1)c1ccc(O)cc1 | 1% | . | 1% | 11% | 1% | 2%
O=C(O)[C@H](CCc1ccccc1)N1C(=O)c2ccccc2C1=O | . | 3%[9.22 µM] | . | . | . | .
Cc1ccc(NC(=O)c2cccc(NC(=O)N3CCSc4ncccc43)c2)cc1Cl | . | . | . | . | 1% | .
CC1(C)[C@@H]2CC[C@]1(C)[C@@H](OC(=O)/C=C\c1ccccc1)C2 | . | -1%[9.22 µM] | . | . | . | .
Cc1cc(/C=C(\C#N)C(=O)Nc2ccccc2)c(C)n1-c1ccc(F)cc1 | . | 2% | . | . | 2.7µM* | .
O=C1Nc2ccccc2/C1=C/c1cccnc1 | 4% | 12% | -11% | -3% | -7% | -1%
CN(C(=O)c1ccc2c(c1)CCN2S(C)(=O)=O)c1ccccc1 | -5% | -6% | -5% | 12% | -2% | -4%
O=c1c2ccccc2nnn1CSc1nc2ccccc2[nH]1 | ? | 25µM* | 3.5µM* | ? | 15µM* | 2.8µM*
COc1ccc2nc(NC(=O)c3cccc(S(=O)(=O)N4CCOCC4)c3)sc2c1 | 0% | -29% | 0% | 19% | 11µM* | 4%
CN(Cc1ccccc1)C(=O)c1cc(-c2ccc(Br)cc2)on1 | 8% | ? | 9% | ? | 15µM* | ?
COc1ccc(/C=C/C(=O)C2(O)CCCCC2)cc1 | -6% | . | 6% | 40µM* | ? | 1%
CCCCOc1ccc(-c2cn3ccccc3n2)cc1[N+](=O)[O-] | ? | 6.3µM* | ? | ? | 2.1µM* | 2.8µM*
Cc1cc(N2CCN(C)CC2)nc2ccc(NC(=O)c3ccccc3F)cc12 | ? | -6% | 23% | ? | -17% | ?
CCc1ccccc1NC(=O)NC1CCCCC1 | -3% | 16% | 8% | 11% | 3% | 11%
Cc1ccc2cc3cc(C(=O)N4CCCCC4C)oc3nc2c1 (centres undefined) | ? | 11µM* | 1.4µM* | 12% | 3µM* | 1.6µM*
CC(=O)Nc1ccc(S(=O)(=O)N2CCc3nc(-c4ccccc4)c4c(c3C2)CO[C@@H](C)C4)cc1 | . | -1%[9.22 µM] | . | . | . | .
CCSc1nnc(NC(=O)c2cc(C)oc2C)s1 | 7.3µM* | 11µM* | ? | ? | 17µM* | ?
Cc1ccc(-c2nc(-c3ccncc3)no2)cc1C | 2.3µM* | . | 0.71µM* | ? | 0.76µM* | 0.56µM*
Cc1cc(/C=N/NC(=O)c2ccccn2)c(C)n1-c1cccc([N+](=O)[O-])c1 | 8% | -5% | 5% | 23% | ? | 27%
COc1cc(/C=C(\C#N)C(=O)NCC2CCCO2)ccc1O (centres undefined) | 5% | 11% | -2% | 3% | -4% | -3%
